Laboratory results as given in paper PMC11006913.
Residue numbers refer to the chain shown, from its start.

Experiments:
Assay in all cases: PBM; 200 nM protein, PBS
Conditions in all cases: dsDNA, one strand shown
HOXA4 [1] = target: HOXA4 (Homo sapiens, UniProt Q00056 201-287, W262R)
HOXA7 [2] = target: HOXA7 (Homo sapiens, UniProt P31268 116-202)
ALX4 = ALX4 (Homo sapiens, UniProt Q9H161 200-286)
PRRX1 [3] = target: PRRX1 (Homo sapiens, UniProt P54821 80-166, F113S)
HOXB6 = HOXB6 (Homo sapiens, UniProt P17509 132-218, K202E)
HOXA4 [4] = target: HOXA4 (Homo sapiens, UniProt Q00056 201-287, R217L)
HOXB4 = HOXB4 (Homo sapiens, UniProt P17483 148-234, V174I)
PAX4 = target: T1, PAX4 (Homo sapiens, UniProt O43316 9-242, R200Q)
T1 sequence: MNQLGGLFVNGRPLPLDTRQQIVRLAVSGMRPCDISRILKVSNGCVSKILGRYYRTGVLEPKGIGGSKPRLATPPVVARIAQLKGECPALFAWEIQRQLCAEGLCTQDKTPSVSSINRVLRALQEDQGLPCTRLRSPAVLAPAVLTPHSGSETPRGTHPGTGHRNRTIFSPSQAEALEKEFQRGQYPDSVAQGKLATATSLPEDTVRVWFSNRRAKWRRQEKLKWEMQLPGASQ

HOXA4 [5] = target: HOXA4 (Homo sapiens, UniProt Q00056 201-287)
MSX2 [6] = target: MSX2 (Homo sapiens, UniProt P35548 130-214)
MSX2 [7] = target: MSX2 (Homo sapiens, UniProt P35548 130-214, F161Y)
HOXA7 [8] = target: HOXA7 (Homo sapiens, UniProt P31268 116-202, W177C)
HOXA4 [9] = target: HOXA4 (Homo sapiens, UniProt Q00056 201-287, W262F)
PRRX1 [10] = target: PRRX1 (Homo sapiens, UniProt P54821 80-166)
VENTX [11] = target: T2, VENTX (Homo sapiens, UniProt O95231 78-163, R121Q)
T2 sequence: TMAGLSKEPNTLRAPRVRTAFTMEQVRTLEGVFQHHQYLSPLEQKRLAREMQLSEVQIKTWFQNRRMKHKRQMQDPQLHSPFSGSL

VENTX [12] = target: T3, VENTX (Homo sapiens, UniProt O95231 78-163, Y115F)
T3 sequence: T2 sequence with Y38F, Q44R

HOXA2 [13] = target: HOXA2 (Homo sapiens, UniProt O43364 129-215, R185T)
VAX1 [14] = target: VAX1 (Homo sapiens, UniProt Q5SQQ9 86-172, T142I)
VAX1 [15] = target: VAX1 (Homo sapiens, UniProt Q5SQQ9 86-172, K157R)
HOXA2 [16] = target: HOXA2 (Homo sapiens, UniProt O43364 129-215, R185K)
Chain of HOXA2 (Homo sapiens, UniProt O43364 129-215, R185K) (O43364 129-215 R185K): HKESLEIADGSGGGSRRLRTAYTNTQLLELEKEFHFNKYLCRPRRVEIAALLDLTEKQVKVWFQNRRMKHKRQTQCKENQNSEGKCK

Chain of MSX2 (Homo sapiens, UniProt P35548 130-214) (P35548 130-214): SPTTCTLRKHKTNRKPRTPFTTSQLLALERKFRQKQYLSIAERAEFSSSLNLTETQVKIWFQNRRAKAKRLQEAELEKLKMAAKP
Chain of HOXA7 (Homo sapiens, UniProt P31268 116-202, W177C) (P31268 116-202 W177C): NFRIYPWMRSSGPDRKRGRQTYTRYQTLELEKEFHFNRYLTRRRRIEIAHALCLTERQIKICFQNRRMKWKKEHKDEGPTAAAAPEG
Chain of HOXA4 (Homo sapiens, UniProt Q00056 201-287, R217L) (Q00056 201-287 R217L): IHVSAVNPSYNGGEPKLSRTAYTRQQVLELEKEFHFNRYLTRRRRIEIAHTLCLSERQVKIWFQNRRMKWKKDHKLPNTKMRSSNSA
Chain of HOXA4 (Homo sapiens, UniProt Q00056 201-287, W262R) (Q00056 201-287 W262R): as the sequence (Q00056 201-287 R217L) above, with L17R, W62R counted along it
Chain of PRRX1 (Homo sapiens, UniProt P54821 80-166, F113S) (P54821 80-166 F113S): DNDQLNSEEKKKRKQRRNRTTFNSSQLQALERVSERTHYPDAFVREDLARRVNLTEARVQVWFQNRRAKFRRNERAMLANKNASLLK
Chain of ALX4 (Q9H161 200-286): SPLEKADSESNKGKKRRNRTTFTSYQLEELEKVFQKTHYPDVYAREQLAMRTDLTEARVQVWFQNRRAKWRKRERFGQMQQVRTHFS
Chain of HOXA2 (Homo sapiens, UniProt O43364 129-215, R185T) (O43364 129-215 R185T): as the sequence (O43364 129-215 R185K) above, with K57T counted along it
Chain of HOXA7 (Homo sapiens, UniProt P31268 116-202) (P31268 116-202): as the sequence (P31268 116-202 W177C) above, with C62W counted along it
Chain of MSX2 (Homo sapiens, UniProt P35548 130-214, F161Y) (P35548 130-214 F161Y): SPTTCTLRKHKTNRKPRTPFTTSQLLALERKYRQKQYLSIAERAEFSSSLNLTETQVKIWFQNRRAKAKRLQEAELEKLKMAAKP
Chain of HOXA4 (Homo sapiens, UniProt Q00056 201-287) (Q00056 201-287): as the sequence (Q00056 201-287 R217L) above, with L17R counted along it
Chain of PRRX1 (Homo sapiens, UniProt P54821 80-166) (P54821 80-166): as the sequence (P54821 80-166 F113S) above, with S34F counted along it
Chain of HOXB4 (P17483 148-234 V174I): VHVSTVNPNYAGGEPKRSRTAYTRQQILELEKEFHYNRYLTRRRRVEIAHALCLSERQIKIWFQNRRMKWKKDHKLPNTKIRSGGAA
Chain of HOXA4 (Homo sapiens, UniProt Q00056 201-287, W262F) (Q00056 201-287 W262F): as the sequence (Q00056 201-287 R217L) above, with L17R, W62F counted along it
Chain of HOXB6 (P17509 132-218 K202E): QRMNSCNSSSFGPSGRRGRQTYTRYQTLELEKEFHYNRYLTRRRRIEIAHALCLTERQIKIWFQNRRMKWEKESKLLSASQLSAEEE
Chain of VAX1 (Homo sapiens, UniProt Q5SQQ9 86-172, K157R) (Q5SQQ9 86-172 K157R): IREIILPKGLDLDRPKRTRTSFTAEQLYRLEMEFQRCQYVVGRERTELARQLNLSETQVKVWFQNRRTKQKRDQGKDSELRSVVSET
Chain of VAX1 (Homo sapiens, UniProt Q5SQQ9 86-172, T142I) (Q5SQQ9 86-172 T142I): as the sequence (Q5SQQ9 86-172 K157R) above, with T57I, R72K counted along it

Question: How did the binding signal (HOXA4 [1]) turn out when ATAATTGA was run?
Answer: 10.6 upbm affinity estimate (log intensity, higher = more binding, comparable within an allelic series)

Question: And the binding signal (HOXA7 [2])?
Answer: 11.2 upbm affinity estimate (log intensity, higher = more binding, comparable within an allelic series)

Question: What about the binding signal (ALX4) of the same sequence?
Answer: 14 upbm affinity estimate (log intensity, higher = more binding, comparable within an allelic series)

Question: What about the binding signal (PRRX1 [3]) of the same sequence?
Answer: 11.5 upbm affinity estimate (log intensity, higher = more binding, comparable within an allelic series)

Question: What about the binding signal (HOXB6) of the same sequence?
Answer: 10 upbm affinity estimate (log intensity, higher = more binding, comparable within an allelic series)

Question: What about the binding signal (HOXA4 [4]) of the same sequence?
Answer: 12 upbm affinity estimate (log intensity, higher = more binding, comparable within an allelic series)

Question: What about the binding signal (HOXB4) of the same sequence?
Answer: 13.7 upbm affinity estimate (log intensity, higher = more binding, comparable within an allelic series)

Question: And the binding signal (PAX4)?
Answer: 11.9 upbm affinity estimate (log intensity, higher = more binding, comparable within an allelic series)

Question: And the binding signal (HOXA4 [5])?
Answer: 13.7 upbm affinity estimate (log intensity, higher = more binding, comparable within an allelic series)

Question: And the binding signal (MSX2 [6])?
Answer: 13.8 upbm affinity estimate (log intensity, higher = more binding, comparable within an allelic series)

Question: What about the binding signal (MSX2 [7]) of the same sequence?
Answer: 13.5 upbm affinity estimate (log intensity, higher = more binding, comparable within an allelic series)

Question: What about the binding signal (HOXA7 [8]) of the same sequence?
Answer: 8.94 upbm affinity estimate (log intensity, higher = more binding, comparable within an allelic series)

Question: What about the binding signal (HOXA4 [9]) of the same sequence?
Answer: 11.3 upbm affinity estimate (log intensity, higher = more binding, comparable within an allelic series)

Question: And the binding signal (PRRX1 [10])?
Answer: 13.5 upbm affinity estimate (log intensity, higher = more binding, comparable within an allelic series)

Question: What does the source list for CAATTAAA?
Answer: binding signal (VENTX [11]): 11.7 upbm affinity estimate (log intensity, higher = more binding, comparable within an allelic series); binding signal (HOXA4 [1]): 10.5 upbm affinity estimate (log intensity, higher = more binding, comparable within an allelic series); binding signal (HOXA7 [2]): 11.8 upbm affinity estimate (log intensity, higher = more binding, comparable within an allelic series); binding signal (ALX4): 14 upbm affinity estimate (log intensity, higher = more binding, comparable within an allelic series); binding signal (PRRX1 [3]): 11.2 upbm affinity estimate (log intensity, higher = more binding, comparable within an allelic series); binding signal (VENTX [12]): 11.4 upbm affinity estimate (log intensity, higher = more binding, comparable within an allelic series); binding signal (HOXB6): 10 upbm affinity estimate (log intensity, higher = more binding, comparable within an allelic series); binding signal (HOXA2 [13]): 12.6 upbm affinity estimate (log intensity, higher = more binding, comparable within an allelic series); binding signal (HOXA4 [4]): 12.1 upbm affinity estimate (log intensity, higher = more binding, comparable within an allelic series); binding signal (HOXA4 [5]): 13.6 upbm affinity estimate (log intensity, higher = more binding, comparable within an allelic series); binding signal (MSX2 [6]): 14 upbm affinity estimate (log intensity, higher = more binding, comparable within an allelic series); binding signal (MSX2 [7]): 13.7 upbm affinity estimate (log intensity, higher = more binding, comparable within an allelic series); binding signal (VAX1 [14]): 12.7 upbm affinity estimate (log intensity, higher = more binding, comparable within an allelic series); binding signal (HOXA7 [8]): 8.84 upbm affinity estimate (log intensity, higher = more binding, comparable within an allelic series); binding signal (HOXA4 [9]): 11.3 upbm affinity estimate (log intensity, higher = more binding, comparable within an allelic series); binding signal (PRRX1 [10]): 13.3 upbm affinity estimate (log intensity, higher = more binding, comparable within an allelic series); binding signal (VAX1 [15]): 12.8 upbm affinity estimate (log intensity, higher = more binding, comparable within an allelic series)

Question: With CAATTATG as the sequence, how does the binding signal (ALX4) read?
Answer: 13.8 upbm affinity estimate (log intensity, higher = more binding, comparable within an allelic series)

Question: And the binding signal (PRRX1 [3])?
Answer: 11.3 upbm affinity estimate (log intensity, higher = more binding, comparable within an allelic series)

Question: And the binding signal (HOXB6)?
Answer: 9.97 upbm affinity estimate (log intensity, higher = more binding, comparable within an allelic series)

Question: And the binding signal (HOXA2 [13])?
Answer: 12.5 upbm affinity estimate (log intensity, higher = more binding, comparable within an allelic series)

Question: What about the binding signal (HOXB4) of the same sequence?
Answer: 13.6 upbm affinity estimate (log intensity, higher = more binding, comparable within an allelic series)

Question: What about the binding signal (MSX2 [6]) of the same sequence?
Answer: 13.9 upbm affinity estimate (log intensity, higher = more binding, comparable within an allelic series)

Question: And the binding signal (MSX2 [7])?
Answer: 13.5 upbm affinity estimate (log intensity, higher = more binding, comparable within an allelic series)

Question: What about the binding signal (PRRX1 [10]) of the same sequence?
Answer: 13.5 upbm affinity estimate (log intensity, higher = more binding, comparable within an allelic series)

Question: Which results are given for CAATTAAG?
Answer: binding signal (VENTX [11]): 12 upbm affinity estimate (log intensity, higher = more binding, comparable within an allelic series); binding signal (HOXA4 [1]): 10.6 upbm affinity estimate (log intensity, higher = more binding, comparable within an allelic series); binding signal (HOXA7 [2]): 11.5 upbm affinity estimate (log intensity, higher = more binding, comparable within an allelic series); binding signal (ALX4): 13.9 upbm affinity estimate (log intensity, higher = more binding, comparable within an allelic series); binding signal (PRRX1 [3]): 11.3 upbm affinity estimate (log intensity, higher = more binding, comparable within an allelic series); binding signal (VENTX [12]): 11.6 upbm affinity estimate (log intensity, higher = more binding, comparable within an allelic series); binding signal (HOXB6): 9.95 upbm affinity estimate (log intensity, higher = more binding, comparable within an allelic series); binding signal (HOXA2 [13]): 12.9 upbm affinity estimate (log intensity, higher = more binding, comparable within an allelic series); binding signal (HOXA4 [4]): 12.1 upbm affinity estimate (log intensity, higher = more binding, comparable within an allelic series); binding signal (HOXB4): 13.7 upbm affinity estimate (log intensity, higher = more binding, comparable within an allelic series); binding signal (PAX4): 11.9 upbm affinity estimate (log intensity, higher = more binding, comparable within an allelic series); binding signal (HOXA2 [16]): 13 upbm affinity estimate (log intensity, higher = more binding, comparable within an allelic series); binding signal (HOXA4 [5]): 13.8 upbm affinity estimate (log intensity, higher = more binding, comparable within an allelic series); binding signal (MSX2 [6]): 13.9 upbm affinity estimate (log intensity, higher = more binding, comparable within an allelic series); binding signal (MSX2 [7]): 13.4 upbm affinity estimate (log intensity, higher = more binding, comparable within an allelic series); binding signal (VAX1 [14]): 12.8 upbm affinity estimate (log intensity, higher = more binding, comparable within an allelic series); binding signal (HOXA7 [8]): 8.83 upbm affinity estimate (log intensity, higher = more binding, comparable within an allelic series); binding signal (HOXA4 [9]): 11.7 upbm affinity estimate (log intensity, higher = more binding, comparable within an allelic series); binding signal (PRRX1 [10]): 13.3 upbm affinity estimate (log intensity, higher = more binding, comparable within an allelic series); binding signal (VAX1 [15]): 12.5 upbm affinity estimate (log intensity, higher = more binding, comparable within an allelic series)
